Data on seven molecules can be found in PubChem BioAssay (NCI).

Each structure is given as a SMILES string. The panel holds about 83,000 compounds, 20% with a hit somewhere; the sample as a whole holds those more often.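 Note: values are percent growth. 100 is the growth of untreated cells, values between 100 and 0 indicate rising inhibition; between -100 and 0 indicates cell death.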 A number with no mark means an inactive call. Calls of active or inactive are those of the source. How the source made its calls: active means growth percent below 10; inactive means the rest.

What all share (assay): NCI-60 one-dose screen, 48 h (100 = growth as untreated, 0 = no growth, -100 = all killed)
Common to all, as to details: 10 µM unless noted

Test [1] concerns SR leukemia.
The subject of test [2] is RPMI-8226 leukemia.
Test [3] concerns OVCAR-8 ovarian.
The test system of test [4] is OVCAR-5 ovarian.
For test [5], the system named is OVCAR-4 ovarian.
In test [6] the test system is SK-OV-3 ovarian.
In test [7] the test system is IGROV1 ovarian.
In test [8] the test system is OVCAR-3 ovarian.
Test [9] concerns HS 578T breast.
Test [10] has as its system NCI/ADR-RES ovarian.
The test system of test [11] is T-47D breast.
Test [12] deals with BT-549 breast.
Test [13] concerns MDA-MB-435 melanoma.
The test system of test [14] is SW-620 colon.
For test [15], the system named is MCF7 breast.
Test [16] deals with HCT-116 colon.
Test [17] deals with HCC-2998 colon.
Test [18] deals with KM12 colon.
The subject of test [19] is MDA-MB-468 breast.

For `Cc1nc2sccn2c1-c1nnc(SCC(C)C)o1`, the growth in [1] was 44.8%; in test [2], 57.9%; in [3], 93.2%; in test [4], 90.5%; in test [5] it was 86%; in test [6], 102%. The growth in [7] is 89.4%; in test [8], 104%; in test [9], 88.7%; in test [10] it was 79%; in [11], 59.4%; in [12], 88.7%. In addition, the growth in test [13] was 102%; in test [14], 97.6%; in test [15] it was 37.5%; in [16], 82.8%; in test [17], 113%; in test [18], 98.1%. Moreover, the growth in test [19] was 4.49% (active).
With `N#C/C(=C/c1ccc([N+](=O)[O-])cc1)c1nnc(NC(=O)c2ccc(-n3c(=O)[nH]c4ccccc4c3=O)cc2)s1`, the growth in [1] is 91.6%; in test [2] it was 98.1%; in test [3], 93.4%; in test [4] it was 110%; in [5], 95.6%; in test [6], 104%. The growth is 98.6% in test [7]; 103% in test [8]; 101% in test [9]; 94.2% in test [10]; 85.8% in [11]; 107% in [12]. Further, the growth is 105% in test [13]; 100% in test [14]; 84.9% in [15]; 94.8% in test [16]; 108% in [17]; 90.8% in test [18]. Further, the growth in test [19] was 98.5%.
Consider `NS(=O)(=O)c1ccc(N2N=C(c3ccc(NC(=O)Nc4ccccc4)cc3)CC2c2ccc(Br)cc2)cc1` (stereo not drawn), for which the growth in test [1] is 13%; in [2], 4.09% (active); in test [3], -32.7% (active); in [4] it was -98.2% (active); in [5], -85.2% (active); in [6] it was -61.7% (active). For the same molecule, the growth in [7] is -86.7% (active); in test [8], -29.7% (active); in [9] it was -24.5% (active); in [10] it was -83.4% (active); in test [11], -73.8% (active); in test [12], -81.1% (active). Also, the growth in test [13] is -93.8% (active); in test [14], -3.46% (active); in test [15], -79.1% (active); in test [16] it was -68.1% (active); in [17], -100% (active); in test [18], -15.7% (active). The growth in test [19] was -95% (active).
In the case of `COc1ccc2ccccc2c1/C=C1\SC(=Nc2ccc(O)cc2)NC1=O`, the growth is 20.8% in [1]; -12.7% (active) in test [2]; 9.1% (active) in test [3]; 10.3% in test [4]; 56.2% in [5]; 29.6% in test [6]. Also, the growth in test [7] was 11.3%; in test [8], 35.5%; in test [9] it was 24.1%; in test [10], -5.75% (active); in [11], 36.4%; in test [12], -22.6% (active). Also, the growth in test [13] is 10.9%; in test [14], 35.4%; in test [15], 9.63% (active); in test [16], 2.32% (active); in [17], -0.301% (active); in [18], 17.3%. For the same molecule, the growth in [19] is -34.7% (active).
Turning to `Cn1cc(-c2cc(N)n3nc(-c4c[nH]c5ccccc45)cc3n2)c2cc(F)ccc21`, the growth is 13.1% in test [1]; 0.774% (active) in test [2]; -43.2% (active) in test [3]; 34.4% in test [4]; 35.3% in test [5]; 97.9% in test [6]. Besides, the growth in test [7] was 21.2%; in [8], 15.8%; in test [9], 79.5%; in [10], 19.1%; in [11] it was 15.8%; in [12], 98.3%. The growth was 14.6% in test [13]; -76.8% (active) in [14]; -7.62% (active) in test [15]; -71.3% (active) in test [16]; -65.5% (active) in test [17]; -33.9% (active) in [18]. Moreover, the growth in [19] was 8.2% (active).
For `COc1ccc(N=Nc2c(N)nn3c(-c4ccc5c(c4)C=S=C5)ccnc23)cc1`, the growth in [1] is 33.9%; in [2] it was 9.87% (active); in [3] it was 28.8%; in test [4] it was 80.4%; in [5] it was 24.3%; in test [6] it was 68.7%. Further, the growth in test [7] is 27%; in [8] it was 48.4%; in [9], 24.7%; in test [10] it was 3.61% (active); in test [11], 3.67% (active); in test [12] it was 19.9%. For the same molecule, the growth in [13] is 83.8%; in test [14], 65.5%; in test [15] it was 31.1%; in [16], 20.1%; in [17] it was 48%; in test [18] it was 42.5%. In test [19], the growth is 16.6%.
`CCCCCCCCCCCCCCCCCC(=O)Nc1ccc(OC)cc1`: the growth in [1] was 97.7%; in [2], 99.6%; in test [3], 112%; in test [4] it was 114%; in test [5], 113%; in test [6] it was 115%. Also, the growth in test [7] is 103%; in test [8], 119%; in [9] it was 101%; in [10] it was 101%; in test [11] it was 108%; in [12], 108%. For the same molecule, the growth in [13] was 115%; in [14], 103%; in test [15], 93.3%; in [16], 102%; in test [17], 122%; in test [18] it was 101%. The growth in test [19] is 99.8%.
